# From article PMC12864922, “TDP-43 directly inhibits mRNA accumulation in neurites through modulation of mRNA stability”
# Whole data set: some 9,900 sequences, median “r (bound/input frequency ratio)” near 0.7, cut for the highest 2% near 6.5. The list comes from a sample in which the highest values are over-represented; it also holds similar and randomly drawn sequences.
# B1: ENSMUSG00000031028.55|Tub (ssRNA)
# RNA: GGGAGUUCUACAGUCCGACGAUCGCUUCGAUAUCCGCAUGCUAUGUGCCCCAAGGUCAACACACAUGCCCAGUCCUGGGUCAGUCCCCUGCUGCAGUGGUGUUAUCACACCGGAAAGCCUCUUCACCUGGAGGUACAGAGGGAGAGGAAGCACAAGCCUGGCUGCUGUGGCUCAGCCAUCCACUCAGCCUACGAGUCAGAGACAGUGGGUGUCCCGGGAAGCAGGGGUACAGUGAGUGUGUGUGUAUGUACAGGGCACUCAAGCUGUAUGUAGAAAAAGCUCUGGUGGUCAGCAGAAAGCACUCUCUUGCGGUCGCACUAGUGUGGAAUUCUCGGGUGUCAAGG
# B2: ENSMUSG00000042529.483|Kcnj12 (ssRNA)
# RNA: GGGAGUUCUACAGUCCGACGAUCGCUUCGAUAUCCGCAUGCUAUCUCUUUGAAUGCUACUGUGUUGAGAUGUGCGUCUCACUGGCCUCUGCCUGCCUCUCCCGCCUGCGGAGCACUUACACUUCCUGGGGCCCCUGCAGCUGGACCAUGUACAGGGCUCCCUGGGGCUUGUCCUCAGGGGCAGAGAAGGACAUGGUGGCAGCAGCACUGAGAACAGGAGCAUGGCCUCUCUCAGACCCCAGGGCAGUCAUUCAGUCUUUUCCAUGGACACUCCCCACCGCUCCACAUACUGCCUCCGCCUCAUCUCUUGCGGUCGCACUAGUGUGGAAUUCUCGGGUGUCAAGG
# B3: ENSMUSG00000061578.627|Ksr2 (ssRNA)
# RNA: GGGAGUUCUACAGUCCGACGAUCGCUUCGAUAUCCGCAUGCUAAGGGAGCAACCUAUAGGAAAUGCAAAGGCUUAGAGGGGACGGACAGCUCCCUGACCCUGGAUGGCCAGGAAUGGUGCUAGCUAGGGUGUGAGCCAAGCCCUUGAGGCUACUGUGAGUUAUGAGAUGUGUCCAACCCUCAGCCCACAGACUGCAUAUGCCCCAGGACAGCUGUGAAGGUGACCCAAUACAAAAUCGUAAACUAACUUAAAACCAUUAAGGGUUUUUGUUUUGUUGUUGUUUGCUGGCUUUUUGUUUUUUGGCUCUUGCGGUCGCACUAGUGUGGAAUUCUCGGGUGUCAAGG
# B4: ENSMUSG00000042529.54|Kcnj12|94:101;234:238 (ssRNA)
# RNA: GGGAGUUCUACAGUCCGACGAUCGCUUCGAUAUCCGCAUGCUAGCAAGGAGGUGACUUCUUGGGGUAGGGUUGCUCAGGAGUUAGGGACUCUGCUGGAGGCCUUAGGUGCAGGUCCCAGCCCCGGUGGGAGGAGGCACACAUACUACACUUCAUUGGUUUUUAACUUGGGCAAGACUGUUUACAAACAAAAACAAACAAACAAACAAUCAAAAAAAAAACCCACCCCACAAAACACAAGAAAACAUUAACAGGUGGUUCAAUUUUUAAAAUUCCUGCACACGGGACAGUUGGAAUUCUACUCACUCUUGCGGUCGCACUAGUGUGGAAUUCUCGGGUGUCAAGG
# B5: ENSMUSG00000042529.244|Kcnj12|181:185 (ssRNA)
# RNA: GGGAGUUCUACAGUCCGACGAUCGCUUCGAUAUCCGCAUGCUAAGAUAGGCUGGCUCCCAGGCACCUUGCUUCAGAUUCCAUGCUAAUUUCUAAUCUAGGAGAUUCCCCUAGGACCCGCUGCAGAGGCAUGGGCUCCUCUGUGGUCCUGGCCAGACCUCUGCCCCCAAAUCUCACUGACUGUUCUAGCCUUGGCCUUGGGGCCUAAGGGUGCAUUCAGCCUGGCACACCUUACCUGCCACUCACCUCUCUAUCUAGUUGUCGAGUCUAGGGAAGGGCAGAGGGUGGGUCCUGGCCACUGGGUGCUCUUGCGGUCGCACUAGUGUGGAAUUCUCGGGUGUCAAGG
# B6: ENSMUSG00000031028.132|Tub|108:112;184:189 (ssRNA)
# RNA: GGGAGUUCUACAGUCCGACGAUCGCUUCGAUAUCCGCAUGCUAGGGGAUGAUAGGAGUCAUCCAGUAGACUCCCUACAUCAGGGCUCUCAGCAGCCCCAGCACAACACCUAUGACACACACACAGGAUCUAGGUCACCAUUCAAGUAAUGCAUACCUUCAGGAAGAAUGUCCUCUCUGGGAAGACUCAGCUCCCAUUAUUGCCAGCAUGCCAUGAUCAGUGAGGGCACACACCCAUGCUUAGGGGGAUGGCGCAGGGUGAGGGGAGCAGAGGAUAUUUUAGGGCCACAAGAGCUCAGAGGUAGCUCUUGCGGUCGCACUAGUGUGGAAUUCUCGGGUGUCAAGG
# B7: ENSMUSG00000032194.60|Kank2 (ssRNA)
# RNA: GGGAGUUCUACAGUCCGACGAUCGCUUCGAUAUCCGCAUGCUAAGGGGGGGCAAGAAGAGAAAAUACUGUAUUCUUGAGUCAUUGUUAGGGGAUGGGAGGGGUCAGAAUUCAGUUGCUAAAUUUGAAUGUCACUGGAAUGUUACAGUGUCUAUUGUCUCCUCAUCUUUACAGCAGGUCUCCACAAAGCCUGCUCACCACCCUUUGUCACCUCAUUUCAUUGUCUAGUGUACAAUAGGGUCUUGUCCACUGCCCUCCACCUCCAGACUGUGUCUUCAGGGCCUGGGGUGUCUCUUGUGAUUGCUCUCUUGCGGUCGCACUAGUGUGGAAUUCUCGGGUGUCAAGG
# B8: ENSMUSG00000061578.444|Ksr2 (ssRNA)
# RNA: GGGAGUUCUACAGUCCGACGAUCGCUUCGAUAUCCGCAUGCUAAAUCCUUCAAGACAGAAGUUUCAGAGGGGAUAGUUCCUUCUAACCUUGUACUGGGACAUCAUCUAUGUCCCCAUCCCCAGAGCUGAAUUAGAGACACCAAGUAGCCUCUUGGGUUGUUUUGUGGGGUGUUCCCCUUGCUGGUCAAAGGAGUGGAAAGCCACCUUGCUGUAAAUGCUCUUGUUUUCUGUAGCAAUCUUGAACUCUUUUUUUUUUUUGUUCGUUUGUUUGUUUGUUUGUUUGUUUGUUUUUUCAAGACAGGGCUCUUGCGGUCGCACUAGUGUGGAAUUCUCGGGUGUCAAGG
# B9: ENSMUSG00000058297.14|Spock2|167:171;175:188;197:208;222:228;237:246;252:260 (ssRNA)
# RNA: GGGAGUUCUACAGUCCGACGAUCGCUUCGAUAUCCGCAUGCUAUGAUGGAGGCUACAUCUGGUAGAUAGCCCUCGACGGCCUCGGCAGGCCAGGGUGCCGACGGCCAGAAAGACAGGCCAGAAGAGACCUGGACAACAGCAGGCAACUUAGCAAAUGGAUCCGGAAGUCAGUGCGGAGGACCCUGGCUCCAGUGGGGGAGGACUGGGGACACACGCUACACACAUACACACAUAUGAGAACACACACAUACAUGUGAGAUGUGACACACACAUGUGAGAACACACAUACUGAGAACACACACACUCUUGCGGUCGCACUAGUGUGGAAUUCUCGGGUGUCAAGG
# Molecular target: TDP-43 (Homo sapiens, UniProt Q13148 1-414)
# Sequence (Q13148 whole entry): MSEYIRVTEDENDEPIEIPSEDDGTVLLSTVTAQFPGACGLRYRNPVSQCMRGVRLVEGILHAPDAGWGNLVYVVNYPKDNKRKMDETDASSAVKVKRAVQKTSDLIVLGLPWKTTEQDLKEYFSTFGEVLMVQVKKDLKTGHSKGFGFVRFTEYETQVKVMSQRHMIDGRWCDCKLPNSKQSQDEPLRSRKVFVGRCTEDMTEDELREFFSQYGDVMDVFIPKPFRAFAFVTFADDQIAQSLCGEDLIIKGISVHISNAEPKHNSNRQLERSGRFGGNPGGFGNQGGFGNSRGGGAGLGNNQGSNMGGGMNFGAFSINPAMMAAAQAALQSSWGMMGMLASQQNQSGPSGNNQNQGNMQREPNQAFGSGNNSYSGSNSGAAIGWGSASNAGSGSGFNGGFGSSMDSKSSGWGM
# Experiment: RNA Bind-n-Seq with designed 260-mer pool; 25 mM Tris-HCl, 150 mM KCl, 3 mM MgCl2, BSA (printed 500 mg/mL), 20 units/mL SUPERase IN; pH not stated; 500 nM RNA pool, 1 h, 4 C; TDP-43 5, 50, 500 nM; high values mean tight binding
# Details: protein: recombinant; tags: SBP (GST cleaved off with PreScission; pGEX-GST-SBP)
# Outline: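 Streptavidin beads captured recombinant SBP-tagged TDP-43 at 5, 50 or 500 nM, and the beads were incubated for 1 h at 4 °C with 500 nM of an in vitro-transcribed pool of 260-nt 3′ UTR oligos in 25 mM Tris-HCl, 150 mM KCl, 3 mM MgCl2, BSA and SUPERase IN. After washing, bound RNA was eluted with biotin, reverse transcribed, PCR-amplified and sequenced. Binding is reported as R, the mapped-read-normalized abundance of each oligo in the bound sample divided by its abundance in the input. Two independent protein batches served as duplicates.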
row,Binder,binding signal
1,B1,0.773 R (bound/input frequency ratio)
2,B2,0.21 R (bound/input frequency ratio)
3,B3,0.542 R (bound/input frequency ratio)
4,B4,0.46 R (bound/input frequency ratio)
5,B5,1.24 R (bound/input frequency ratio)
6,B6,0.891 R (bound/input frequency ratio)
7,B7,2.47 R (bound/input frequency ratio)
8,B8,2.36 R (bound/input frequency ratio)
9,B9,1.95 R (bound/input frequency ratio)
